Measurements published in PubChem BioAssay (NCI).
This is part of a sample that, as a whole, favours compounds with a hit. Of some 83,000 tested, about 20% had one in any assay.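 Assay: single dose, 48 h. Readout: percent growth (0 = no net growth; negative = cell death). Active: <10.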 Values without a mark were called inactive. Active and inactive are the calls of the source.

These compounds were tested on HL-60(TB) leukemia (assay: NCI-60 one-dose screen, 48 h (100 = growth as untreated, 0 = no growth, -100 = all killed)). Details: 10 µM unless noted.

SMILES | growth
COc1ccc(-c2csc(NC(=O)c3cc(OC)c(OC)c(OC)c3)n2)cc1 | 102%
O=C/C=C/c1ccc([N+](=O)[O-])cc1 | 106%
Cc1ccc(C(=O)Nc2ccccc2N)cc1 | -19.5% (active)
COc1ccc2c(c1)OC13Oc4cc(OC)ccc4C=C1CCCC3=C2 | 7.56% (active)
Cc1cc(C(=O)Nc2ncnc3nc[nH]c23)no1 | 91.1%
C=C1C(=O)O[C@H]2[C@H]1CC/C(Cn1cc(CNC(=O)Cc3cn(C(=O)c4ccc(Cl)cc4)c4ccc(OC)cc34)nn1)=C\CC[C@@]1(C)O[C@@H]21 | -53.4% (active)
O=c1oc2c3ccc4cnccc4c3[nH]c2c2ccccc12 | 27.1%
CC(=O)Oc1ccc(Cl)cc1CN(C(C)=O)C1CCCCC1 | 92.8%
Cc1c(C(N)=O)sc2ncn(CC(=O)Nc3ccc(Cl)cc3)c(=O)c12 | 110%
CCOC(=O)c1c2c(n3c1NCC3)-c1ccccc1C2=O | 86.8%
CCCCCCCCCCC1CO1 (stereo unspecified) | 104%
CC(C)C1=NOC(=O)C1=Cc1cn(-c2ccccc2)nc1-c1ccc(F)cc1 | -34.9% (active)
CCCCC[C@H]1CC=C2C(=O)C=C[C@@H]2CC=CCCCC(=O)O[C@@H](CCCCC)CC=C2C(=O)C=C[C@@H]2CC=CCCCC(=O)O[C@@H](CCCCC)CC=C2C(=O)C=C[C@@H]2CC=CCCCC(=O)O1 | -32.4% [8.75 µM] (active)
Cc1cc(NC(=O)Nc2cccc3ccccc23)no1 | 99.5%
NCCn1cc(-c2nc(-c3c[nH]c4ncccc34)cs2)c2ccccc21 | 78.2%
O=c1c2cc(F)ccc2sc2c(NCCN3CCOCC3)nc3ccccc3c12 | 65.3%
Clc1nc(Cl)c2ncn(-c3ccccc3)c2n1 | 46.1%
CN(C[C@@H]1COCCO1)S(=O)(=O)Nc1ccc2ccc3ncc(-c4cnn(C)c4)cc3c(=O)c2c1 | 48.1%

SMILES | growth
COc1ccc(/C=C/C(=O)C(CC2CCC2)C(=O)/C=C/c2ccc(OC)c(OC)c2)cc1OC | -27.5% (active)
CN(C)c1ccc(/C=C/C(=O)c2cccc(Nc3nc(Nc4ccccc4)nc(Nc4ccccc4)n3)c2)cc1 | 99.9%
CCCCCCCCCCCCCCCC(=O)OC[C@@]1(O)C[C@@]23CC[C@@H]4C(C)(C)CCC[C@@]4(C)[C@@H]2CC[C@H]1C3 | 73.3%
CN(C)CCN1C(=O)c2cccc3c(/C=C/CN4C(=O)c5cccc6cccc(c56)C4=O)ccc(c23)C1=O | 12.9%
O=P(OCCCl)(OCCCl)C(O)c1ccccc1Cl (stereo unspecified) | 96.2%
Cc1ccc(-c2nc(N3CCCNCC3)c3oc(-c4ccccc4)nc3n2)cc1 | -69.7% (active)
C=C1C(=O)O[C@H]2[C@H]1CC/C(COC(=O)OCCCCCOC(=O)OC/C1=C/CC[C@@]3(C)O[C@H]3[C@H]3OC(=O)C(=C)[C@@H]3CC1)=C\CC[C@@]1(C)O[C@@H]21 | -23.1% (active)
O=C(Oc1ccc[nH]c1=O)c1cc([N+](=O)[O-])cc([N+](=O)[O-])c1 | 75.7%
COC(=O)[C@]12CC[C@@H](C)[C@H](C)[C@@H]1C1=CC[C@@H]3[C@@]4(C)C(C=O)=C[C@@](C)(COC(=O)c5ccco5)[C@@H]4C(=O)C[C@@]3(C)[C@]1(C)CC2 | 10.1%
COc1cc2cc(Oc3ccc(NC(=O)Nc4ccc(Cl)c(C(F)(F)F)c4)cc3)c(C)nc2cc1OCCN1CCOCC1 | 11%
COc1ccc(/C(C#N)=C/c2cc(OC)c(OC)c(OC)c2)cc1 | 14.8%
Nc1cc(C(F)(F)F)c(-c2cc(N3CCOCC3)nc(N3CCOCC3)n2)cn1 | -41.3% (active)
CN(C)c1cccc2[nH]c(-c3[nH]ncc3Nc3ccnc(N)n3)nc12 | -42.7% (active)
COc1ccc(Nc2cnc3cc(NS(=O)(=O)c4ccc(C)cc4)ccc3n2)cc1 | 70%
Cn1nc(C(F)(F)F)c(-c2ccc(Cl)c(C(F)(F)F)c2)c1-c1ccc(OCc2ccc(Cl)cc2)cc1O | 9.3% (active)
COc1cc(CSc2nc3ccc(C)cc3c(=O)n2-c2ccccc2)cc(OC)c1OC | 12.2%
Brc1ccc(SCN(CSc2ccc(Br)cc2)Cc2ccccc2)cc1 | 40.3%
Cn1c(=O)c2c(nc(N3CCCC3)n2C)n(C)c1=O | 95.4%
